Source: PubChem BioAssay AID1159580 (chemical genetic matrix, 2015)
“And” between values parts separate entries of the source, which are not always exact repeats. Identical values can stand only once. About 2,000 (36%) of roughly 5,500 compounds were called active. About 18% were inconclusive and are not listed. No stated cut-off is given here; in the data, active means normalized growth mostly below about 0.91 (no sharp cut-off); inconclusive means no clear call, values can overlap the other calls; inactive means mostly above about 0.92. The list shows a part of the results.

Experiment: chemical genetic growth profiling, strain panel (AID 1159580);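 further: tested at 20 µM; growth read once vehicle control cultures reached saturation at 30 °C; 1 = growth at the plate median or of vehicle wells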
Conditions: S. cerevisiae deletion strains, growth OD

Measured: normalized growth

O=c1n(CCCN2CCN(c3cccc(Cl)c3)CC2)nc2ccccn12
inactive: locus YAL013W, strain DEP1, stronger effect = lower value 0.995 | locus YAL021C, strain ccr4, stronger effect = lower value 0.939 | locus YAL026C, strain drs2, stronger effect = lower value 0.987 | locus YAL030W, strain snc1, stronger effect = lower value 0.988 | locus YAL040C, strain CLN3, stronger effect = lower value 0.987 | locus YBL061C, strain skt5, stronger effect = lower value 0.983 | locus YBR009C, strain hhf1, stronger effect = lower value 0.983 | locus YBR021W, strain FUR4, stronger effect = lower value 0.998 | locus YBR023C, strain chs3, stronger effect = lower value 0.981 | locus YBR171W, strain sec66, stronger effect = lower value 0.979 | locus YBR229C, strain ROT2, stronger effect = lower value 0.951 | locus YBR231C, strain swc5, stronger effect = lower value 0.981 | locus YBR279W, strain paf1, stronger effect = lower value 0.985 | locus YCL011C, strain gbp2, stronger effect = lower value 0.976 | locus YCL016C, strain dcc1, stronger effect = lower value 0.982 | locus YCL029C, strain bik1, stronger effect = lower value 0.987 | locus YCL061C, strain MRC1 (second series), stronger effect = lower value 0.998 | locus YCL061C, strain MRC1, stronger effect = lower value 0.984 | locus YCL069W, strain vba3, stronger effect = lower value 0.975 | locus YCR088W, strain abp1, stronger effect = lower value 0.978 | locus YDL005C, strain med2, stronger effect = lower value 0.965 | locus YDL035C, strain GPR1, stronger effect = lower value 0.984 | locus YDL040C, strain nat1, stronger effect = lower value 0.979 | locus YDL074C, strain BRE1, stronger effect = lower value 0.941 | locus YDL101C, strain DUN1, stronger effect = lower value 0.97 | locus YDL134C, strain PPH21, stronger effect = lower value 1 | locus YDL185W, strain tfp1, stronger effect = lower value 0.982 | locus YDL192W, strain arf1, stronger effect = lower value 0.986 | locus YDR001C, strain nth1, stronger effect = lower value 0.986 | locus YDR069C, strain doa4, stronger effect = lower value 0.966 | locus YDR101C, strain arx1, stronger effect = lower value 0.97 | locus YDR137W, strain rgp1, stronger effect = lower value 0.94 | locus YDR150W, strain NUM1, stronger effect = lower value 0.992 | locus YDR159W, strain sac3, stronger effect = lower value 0.956 | locus YDR162C, strain NBP2, stronger effect = lower value 0.991 | locus YDR195W, strain ref2 0.977 | locus YDR297W, strain sur2, stronger effect = lower value 0.98 | locus YDR318W, strain mcm21, stronger effect = lower value 0.998 | locus YDR334W, strain swr1, stronger effect = lower value 0.964 | locus YDR335W, strain msn5, stronger effect = lower value 0.984 | locus YDR363W, strain ESC2, stronger effect = lower value 0.998 | locus YDR388W, stronger effect = lower value 0.989 | locus YDR392W, strain spt3, stronger effect = lower value 0.95 | locus YDR502C, strain sam2, stronger effect = lower value 0.989 | locus YEL003W, strain gim4, stronger effect = lower value 0.986 | locus YEL037C, strain rad23, stronger effect = lower value 0.964 | locus YEL061C, strain CIN8 (second series), stronger effect = lower value 0.975 | locus YEL061C, strain CIN8, stronger effect = lower value 0.986 | locus YER002W, strain NOP16, stronger effect = lower value 1 | locus YER015W, strain faa2, stronger effect = lower value 0.978 | locus YER016W, strain bim1, stronger effect = lower value 0.987 | locus YER110C, stronger effect = lower value 0.984 | locus YER111C, strain swi4, stronger effect = lower value 0.971 | locus YER155C, strain BEM2 (second series), stronger effect = lower value 0.948 | locus YER155C, strain BEM2, stronger effect = lower value 0.994 | locus YER167W, strain BCK2, stronger effect = lower value 1 | locus YFR010W, strain ubp6, stronger effect = lower value 0.975 | locus YGL078C, strain dbp3, stronger effect = lower value 0.999 | locus YGL086W, strain mad1, stronger effect = lower value 0.976 | locus YGL167C, strain pmr1, stronger effect = lower value 0.976 | locus YGL173C, strain kem1, stronger effect = lower value 0.973 | locus YGL227W, strain vid30, stronger effect = lower value 0.985 | locus YGL240W, strain doc1, stronger effect = lower value 0.98 | locus YGL248W, strain PDE1, stronger effect = lower value 0.964 | locus YGL253W, strain hxk2, stronger effect = lower value 0.999 | locus YGR078C, strain PAC10, stronger effect = lower value 0.99 | locus YGR135W, strain pre9, stronger effect = lower value 1.03 | locus YGR229C, strain SMI1, stronger effect = lower value 1.01 | locus YGR252W, strain gcn5, stronger effect = lower value 0.993 | locus YHR013C, strain ard1, stronger effect = lower value 0.854 | locus YHR027C, strain rpn1, stronger effect = lower value 0.978 | locus YHR030C, strain SLT2, stronger effect = lower value 1 and 0.995 | locus YHR079C, strain IRE1 (second series), stronger effect = lower value 0.998 | locus YHR079C, strain IRE1, stronger effect = lower value 1 | locus YHR094C, strain hxt1, stronger effect = lower value 0.99 | locus YHR129C, strain ARP1, stronger effect = lower value 0.994 | locus YHR142W, strain chs7, stronger effect = lower value 0.985 | locus YHR200W, strain rpn10, stronger effect = lower value 0.997 | locus YIL066C, strain RNR3, stronger effect = lower value 0.955 | locus YIL073C, strain SPO22, stronger effect = lower value 1.13 | locus YIL125W, strain kgd1, stronger effect = lower value 0.988 | locus YIR030C, strain dcg1, stronger effect = lower value 0.987 | locus YJL092W, strain hpr5, stronger effect = lower value 0.97 | locus YJL095W, strain BCK1 (second series), stronger effect = lower value 0.987 | locus YJL095W, strain BCK1, stronger effect = lower value 0.898 and 1 | locus YJL115W, strain asf1, stronger effect = lower value 0.978 | locus YJL129C, strain trk1, stronger effect = lower value 0.946 | locus YJL134W, strain LCB3, stronger effect = lower value 0.992 | locus YJL154C, strain vps35, stronger effect = lower value 0.975 | locus YJL164C, strain tpk1, stronger effect = lower value 0.984 | locus YJL166W, strain qcr8, stronger effect = lower value 0.969 | locus YJL168C, strain set2, stronger effect = lower value 0.993 | locus YJL187C, strain SWE1 (second series), stronger effect = lower value 0.932 | locus YJL187C, strain SWE1, stronger effect = lower value 0.979 | locus YJR043C, strain POL32, stronger effect = lower value 0.936
